# Results filed as inconclusive are left out. Calls of active or inactive are those of the source. Rule for the calls: active = hit-call score of the fitted dose curve at least 0.9, where 1 is the maximum; inconclusive = response in the unintended direction; inactive = score below 0.9.
# Molecular target: human Insulin-like Growth Factor 1 Receptor (IGF1R), IGF1R (gene 3480) (UniProt P08069)
# Assay: NVS_ENZ_hIGF1R: NovaScreen (NVS) Enzymatic Assay for human Insulin-like Growth Factor 1 Receptor (IGF1R)
# Method: NVS_ENZ_hIGF1R is a biochemical, single-readout assay that uses extracted gene-proteins in a cell-free assay. Measurements were taken 1 hour after chemical dosing in a 384-well plate.NVS_ENZ_hIGF1R is one of one assay component(s) measured or calculated from the NVS_ENZ_hIGF1R assay. It is designed to make measurements of enzyme activity, a form of enzyme reporter, as detected with fluorescence intensity signals by Fluorescence and electrophoretic mobility shift technology.Data from the assay component NVS_ENZ_hIGF1R was analyzed into 1 assay endpoint. This assay endpoint, NVS_ENZ_hIGF1R, was analyzed in the positive analysis fitting direction relative to DMSO as the negative control and baseline of activity. Using a type of enzyme reporter, loss-of-signal activity can be used to understand changes in the enzymatic activity as they relate to the gene IGF1R. Furthermore, this assay endpoint can be referred to as a primary readout, because this assay has produced multiple assay endpoints where this one serves a enzymatic activity function. To generalize the intended target to other relatable targets, this assay endpoint is annotated to the kinase intended target family, where the subfamily is receptor tyrosine kinase.
# Binding assays used specific radioligands (tritiated, iodinated) with non-radioactive competitive displacement ligands in agonist or antagonist protocols (as indicated) and various reference compounds and inhibitors to titrate specific binding to receptors and transporters. Most enzyme assays (CYPs, kinases, phosphatases, proteases, HDACs) used recombinant protein and specific substrates (fluorescence mostly, some colorimetric and radioactive) and inhibitors, followed by a biochemical separation of substrate and product. All assays for the biochemical HTS were initially run in duplicate at a single concentration (10 uM for CYP450 assays and 25 uM for all others). Assay-chemical combinations meeting a pre-defined threshold (e.g., 30% inhibition and other criteria defined below) were then run in singleton concentration-response format with maximum concentration of 20 uM for CYPs and 50 uM for all others. Each assay was run with positive and negative controls, and concurrent controls on every plate. The follow-up (secondary) screen tested active chemical-pairs in concentration series, as well as a few additional assays not tested in the primary screen, some selected negative inactives, and several cases re-run in the concentration series for confirmatory purposes.
# Chain of human Insulin-like Growth Factor 1 Receptor (IGF1R), IGF1R (gene 3480) (P08069 whole entry, looked up): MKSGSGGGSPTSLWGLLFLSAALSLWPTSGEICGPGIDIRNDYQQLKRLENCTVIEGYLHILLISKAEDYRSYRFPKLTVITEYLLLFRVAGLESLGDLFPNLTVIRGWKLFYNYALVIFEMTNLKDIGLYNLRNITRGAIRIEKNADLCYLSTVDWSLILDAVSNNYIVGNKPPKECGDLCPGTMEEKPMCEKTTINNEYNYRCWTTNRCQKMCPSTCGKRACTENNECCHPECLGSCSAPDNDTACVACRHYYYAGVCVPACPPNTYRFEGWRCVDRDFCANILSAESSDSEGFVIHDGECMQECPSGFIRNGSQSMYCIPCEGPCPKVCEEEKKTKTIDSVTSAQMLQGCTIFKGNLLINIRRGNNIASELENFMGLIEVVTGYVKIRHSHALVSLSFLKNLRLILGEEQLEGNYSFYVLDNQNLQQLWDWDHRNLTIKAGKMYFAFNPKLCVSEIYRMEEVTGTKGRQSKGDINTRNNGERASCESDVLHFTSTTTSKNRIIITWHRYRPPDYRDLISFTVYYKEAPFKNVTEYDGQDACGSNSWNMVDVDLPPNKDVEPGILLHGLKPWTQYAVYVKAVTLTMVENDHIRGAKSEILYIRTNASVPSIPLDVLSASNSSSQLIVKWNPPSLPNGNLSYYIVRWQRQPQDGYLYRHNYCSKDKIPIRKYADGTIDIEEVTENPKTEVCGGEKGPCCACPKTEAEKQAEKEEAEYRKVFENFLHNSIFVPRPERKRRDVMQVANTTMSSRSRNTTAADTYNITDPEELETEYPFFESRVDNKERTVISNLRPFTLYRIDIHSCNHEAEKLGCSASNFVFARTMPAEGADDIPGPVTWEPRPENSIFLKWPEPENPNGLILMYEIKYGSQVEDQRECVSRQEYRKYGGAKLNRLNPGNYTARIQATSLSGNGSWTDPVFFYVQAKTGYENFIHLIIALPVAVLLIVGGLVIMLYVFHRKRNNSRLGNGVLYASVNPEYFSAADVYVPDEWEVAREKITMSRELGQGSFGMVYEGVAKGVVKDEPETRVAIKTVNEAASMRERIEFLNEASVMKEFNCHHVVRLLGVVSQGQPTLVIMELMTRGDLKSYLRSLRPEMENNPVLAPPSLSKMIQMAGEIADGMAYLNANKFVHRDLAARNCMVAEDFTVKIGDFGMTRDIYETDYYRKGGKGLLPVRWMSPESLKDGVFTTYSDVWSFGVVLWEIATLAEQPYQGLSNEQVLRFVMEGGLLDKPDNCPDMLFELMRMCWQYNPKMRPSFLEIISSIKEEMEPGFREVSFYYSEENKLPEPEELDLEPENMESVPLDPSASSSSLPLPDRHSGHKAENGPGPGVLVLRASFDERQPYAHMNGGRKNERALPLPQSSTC
Structure (SMILES),outcome,AC50
CCC1(c2ccccc2)C(=O)N=C(O)NC1=O (stereo unspecified),inactive,–
CC(C)C(=O)OCC(C)(C)C(OC(=O)C(C)C)C(C)C (stereo unspecified),inactive,–
Clc1cccc(Cl)c1,inactive,–
O=C(N[C@H]1CN2CCC1CC2)c1ccc2c(c1)OCCO2,inactive,–
CC(C)(C)c1cc(O)ccc1O,inactive,–
CN(C)[C@@H]1C(=O)C(C(N)=O)=C(O)[C@@]2(O)C(=O)C3=C(O)c4c(O)cccc4[C@@](C)(O)[C@H]3[C@H](O)[C@@H]12,–,39.4 µM (active)
